# Assays:
# [1] = biological target: Death-associated protein kinase 1 (Homo sapiens) (UniProt P53355); settings: at 1 µM;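 note: each value is a mean inhibition figure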
# [2] = biological target: T1, Serine/threonine-protein kinase DCLK2 (Homo sapiens) (UniProt Q8N568); settings: at 0.1 µM
# T1 sequence (whole entry): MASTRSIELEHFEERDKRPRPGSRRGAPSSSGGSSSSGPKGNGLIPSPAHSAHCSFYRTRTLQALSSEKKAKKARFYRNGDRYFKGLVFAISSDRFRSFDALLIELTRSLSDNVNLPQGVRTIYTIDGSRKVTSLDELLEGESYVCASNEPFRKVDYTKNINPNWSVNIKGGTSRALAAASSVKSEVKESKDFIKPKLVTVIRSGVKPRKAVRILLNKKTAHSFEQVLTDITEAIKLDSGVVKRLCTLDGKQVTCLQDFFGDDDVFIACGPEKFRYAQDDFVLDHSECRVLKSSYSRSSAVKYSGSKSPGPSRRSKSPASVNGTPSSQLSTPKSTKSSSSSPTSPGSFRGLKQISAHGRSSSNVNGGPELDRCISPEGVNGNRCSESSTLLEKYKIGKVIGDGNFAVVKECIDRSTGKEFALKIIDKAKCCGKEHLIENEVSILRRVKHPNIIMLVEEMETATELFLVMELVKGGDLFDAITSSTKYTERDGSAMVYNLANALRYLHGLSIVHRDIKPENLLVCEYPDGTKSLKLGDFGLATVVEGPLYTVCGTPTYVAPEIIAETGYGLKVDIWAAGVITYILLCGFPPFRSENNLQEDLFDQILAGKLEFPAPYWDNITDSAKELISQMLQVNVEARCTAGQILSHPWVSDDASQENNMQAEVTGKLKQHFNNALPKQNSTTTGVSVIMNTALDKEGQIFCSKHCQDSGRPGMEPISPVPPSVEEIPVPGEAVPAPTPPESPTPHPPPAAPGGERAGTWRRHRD
# [3] = biological target: T1, Serine/threonine-protein kinase DCLK2 (Homo sapiens); settings: at 1 µM
# [4] = biological target: MAP kinase-activated protein kinase 2 (Homo sapiens) (UniProt P49137); settings: at 0.1 µM
# Sequence of MAP kinase-activated protein kinase 2 (Homo sapiens) (P49137 whole entry, looked up): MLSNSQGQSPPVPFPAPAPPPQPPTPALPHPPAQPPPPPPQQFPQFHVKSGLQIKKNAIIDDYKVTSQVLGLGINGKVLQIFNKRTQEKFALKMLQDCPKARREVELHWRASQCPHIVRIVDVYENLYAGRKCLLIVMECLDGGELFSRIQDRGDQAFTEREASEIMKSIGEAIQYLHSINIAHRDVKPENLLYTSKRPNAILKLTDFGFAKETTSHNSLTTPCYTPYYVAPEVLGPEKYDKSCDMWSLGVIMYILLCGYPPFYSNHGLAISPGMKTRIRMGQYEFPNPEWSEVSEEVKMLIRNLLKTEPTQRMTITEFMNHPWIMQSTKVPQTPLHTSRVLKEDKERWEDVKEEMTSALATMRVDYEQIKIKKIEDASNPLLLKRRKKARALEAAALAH
# [5] = biological target: MAP kinase-activated protein kinase 2 (Homo sapiens) (UniProt P49137); settings: at 1 µM
# [6] = biological target: MAP kinase-activated protein kinase 3 (Homo sapiens) (UniProt Q16644); settings: at 0.1 µM
# [7] = biological target: MAP kinase-activated protein kinase 3 (Homo sapiens) (UniProt Q16644); settings: at 1 µM
# [8] = biological target: Serine/threonine-protein kinase MARK1 (Homo sapiens) (UniProt Q9P0L2); settings: at 0.1 µM
# Sequence of Serine/threonine-protein kinase MARK1 (Homo sapiens) (Q9P0L2 whole entry, looked up): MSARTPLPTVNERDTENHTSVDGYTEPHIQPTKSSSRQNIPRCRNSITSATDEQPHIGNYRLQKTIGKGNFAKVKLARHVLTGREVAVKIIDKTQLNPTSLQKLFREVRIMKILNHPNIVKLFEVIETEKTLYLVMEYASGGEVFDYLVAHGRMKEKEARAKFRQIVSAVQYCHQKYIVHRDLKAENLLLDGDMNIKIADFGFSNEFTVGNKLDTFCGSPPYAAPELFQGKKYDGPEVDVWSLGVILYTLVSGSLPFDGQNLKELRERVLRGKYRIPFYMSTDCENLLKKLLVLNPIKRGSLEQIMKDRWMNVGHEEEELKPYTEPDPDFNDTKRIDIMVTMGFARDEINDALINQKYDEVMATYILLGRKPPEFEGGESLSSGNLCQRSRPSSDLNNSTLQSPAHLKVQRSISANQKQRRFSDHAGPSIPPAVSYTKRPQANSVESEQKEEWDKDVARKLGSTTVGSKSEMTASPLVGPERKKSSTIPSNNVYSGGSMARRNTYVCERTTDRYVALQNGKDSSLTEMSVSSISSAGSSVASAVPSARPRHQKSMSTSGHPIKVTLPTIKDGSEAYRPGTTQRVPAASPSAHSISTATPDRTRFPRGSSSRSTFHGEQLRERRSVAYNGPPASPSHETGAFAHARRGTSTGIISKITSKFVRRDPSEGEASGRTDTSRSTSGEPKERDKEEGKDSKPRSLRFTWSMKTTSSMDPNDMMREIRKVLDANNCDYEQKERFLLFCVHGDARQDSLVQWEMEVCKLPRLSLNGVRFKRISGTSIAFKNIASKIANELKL
# [9] = biological target: Serine/threonine-protein kinase MARK1 (Homo sapiens) (UniProt Q9P0L2); settings: at 1 µM
# [10] = biological target: MAP/microtubule affinity-regulating kinase 3 (Homo sapiens) (UniProt P27448); settings: at 0.1 µM
# Sequence of MAP/microtubule affinity-regulating kinase 3 (Homo sapiens) (P27448 whole entry, looked up): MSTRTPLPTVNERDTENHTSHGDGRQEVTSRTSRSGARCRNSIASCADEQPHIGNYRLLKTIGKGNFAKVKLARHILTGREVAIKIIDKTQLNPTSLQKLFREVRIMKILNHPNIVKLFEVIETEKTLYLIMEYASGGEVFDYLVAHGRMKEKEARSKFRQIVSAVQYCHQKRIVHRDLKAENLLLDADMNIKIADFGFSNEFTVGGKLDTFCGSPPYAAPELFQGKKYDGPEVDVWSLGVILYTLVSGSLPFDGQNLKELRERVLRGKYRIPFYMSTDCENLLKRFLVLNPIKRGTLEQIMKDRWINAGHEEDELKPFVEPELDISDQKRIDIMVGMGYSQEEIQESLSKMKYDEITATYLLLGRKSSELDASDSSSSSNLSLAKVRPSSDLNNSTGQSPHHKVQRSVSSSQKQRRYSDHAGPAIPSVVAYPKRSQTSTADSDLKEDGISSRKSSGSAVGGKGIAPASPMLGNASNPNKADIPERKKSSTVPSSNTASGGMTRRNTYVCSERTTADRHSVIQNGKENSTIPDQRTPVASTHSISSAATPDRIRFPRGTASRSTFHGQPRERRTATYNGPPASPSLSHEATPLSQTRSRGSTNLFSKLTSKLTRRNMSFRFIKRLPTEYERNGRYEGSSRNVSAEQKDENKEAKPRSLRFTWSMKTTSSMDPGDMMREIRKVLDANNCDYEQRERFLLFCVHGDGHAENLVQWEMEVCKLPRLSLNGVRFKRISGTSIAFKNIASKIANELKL
# [11] = biological target: MAP/microtubule affinity-regulating kinase 3 (Homo sapiens) (UniProt P27448); settings: at 1 µM
# [12] = biological target: T2, MAP/microtubule affinity-regulating kinase 4 (Homo sapiens) (UniProt Q96L34); settings: at 0.1 µM
# T2 sequence (whole entry): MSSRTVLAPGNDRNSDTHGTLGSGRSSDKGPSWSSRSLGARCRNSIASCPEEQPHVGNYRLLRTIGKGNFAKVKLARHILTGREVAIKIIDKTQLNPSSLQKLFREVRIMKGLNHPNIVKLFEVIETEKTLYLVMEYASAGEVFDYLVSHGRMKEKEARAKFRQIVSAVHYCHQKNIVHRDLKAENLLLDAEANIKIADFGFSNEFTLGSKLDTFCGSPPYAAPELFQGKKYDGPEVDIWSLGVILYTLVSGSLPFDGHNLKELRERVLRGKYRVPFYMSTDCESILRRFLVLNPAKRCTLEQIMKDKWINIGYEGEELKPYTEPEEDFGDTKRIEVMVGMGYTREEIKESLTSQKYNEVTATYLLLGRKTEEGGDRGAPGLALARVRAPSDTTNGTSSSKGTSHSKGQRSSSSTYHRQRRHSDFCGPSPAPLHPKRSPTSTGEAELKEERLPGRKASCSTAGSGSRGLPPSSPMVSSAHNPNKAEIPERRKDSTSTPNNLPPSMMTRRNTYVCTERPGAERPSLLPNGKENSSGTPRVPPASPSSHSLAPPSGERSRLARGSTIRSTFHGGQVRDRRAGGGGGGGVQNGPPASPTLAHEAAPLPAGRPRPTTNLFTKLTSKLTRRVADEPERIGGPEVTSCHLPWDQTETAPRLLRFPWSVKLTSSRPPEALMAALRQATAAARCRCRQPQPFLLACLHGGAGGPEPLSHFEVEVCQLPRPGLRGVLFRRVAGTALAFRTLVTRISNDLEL
# [13] = biological target: T2, MAP/microtubule affinity-regulating kinase 4 (Homo sapiens); settings: at 1 µM
# [14] = biological target: Maternal embryonic leucine zipper kinase (Homo sapiens) (UniProt Q14680); settings: at 0.1 µM
# Sequence of Maternal embryonic leucine zipper kinase (Homo sapiens) (Q14680 whole entry, looked up): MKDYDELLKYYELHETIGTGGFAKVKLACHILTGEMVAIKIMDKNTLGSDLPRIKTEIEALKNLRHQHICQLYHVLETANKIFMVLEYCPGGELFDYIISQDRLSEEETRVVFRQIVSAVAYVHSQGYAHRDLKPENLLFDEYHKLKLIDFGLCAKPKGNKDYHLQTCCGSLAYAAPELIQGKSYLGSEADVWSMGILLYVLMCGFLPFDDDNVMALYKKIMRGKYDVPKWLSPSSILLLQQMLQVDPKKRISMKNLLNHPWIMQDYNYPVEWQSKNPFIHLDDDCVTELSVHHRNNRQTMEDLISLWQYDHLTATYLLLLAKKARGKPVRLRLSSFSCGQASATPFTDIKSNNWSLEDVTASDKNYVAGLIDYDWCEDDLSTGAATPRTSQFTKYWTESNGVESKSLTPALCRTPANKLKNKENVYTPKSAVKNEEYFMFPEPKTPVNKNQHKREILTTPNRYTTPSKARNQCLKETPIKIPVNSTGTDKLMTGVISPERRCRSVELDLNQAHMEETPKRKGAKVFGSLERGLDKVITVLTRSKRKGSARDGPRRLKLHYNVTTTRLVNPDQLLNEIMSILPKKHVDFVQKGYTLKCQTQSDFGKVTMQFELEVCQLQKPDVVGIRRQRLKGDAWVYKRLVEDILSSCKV
# [15] = biological target: Maternal embryonic leucine zipper kinase (Homo sapiens) (UniProt Q14680); settings: at 1 µM
# [16] = biological target: MAP kinase-interacting serine/threonine-protein kinase 1 (Homo sapiens) (UniProt Q9BUB5); settings: at 0.1 µM
# Sequence of MAP kinase-interacting serine/threonine-protein kinase 1 (Homo sapiens) (Q9BUB5 whole entry, looked up): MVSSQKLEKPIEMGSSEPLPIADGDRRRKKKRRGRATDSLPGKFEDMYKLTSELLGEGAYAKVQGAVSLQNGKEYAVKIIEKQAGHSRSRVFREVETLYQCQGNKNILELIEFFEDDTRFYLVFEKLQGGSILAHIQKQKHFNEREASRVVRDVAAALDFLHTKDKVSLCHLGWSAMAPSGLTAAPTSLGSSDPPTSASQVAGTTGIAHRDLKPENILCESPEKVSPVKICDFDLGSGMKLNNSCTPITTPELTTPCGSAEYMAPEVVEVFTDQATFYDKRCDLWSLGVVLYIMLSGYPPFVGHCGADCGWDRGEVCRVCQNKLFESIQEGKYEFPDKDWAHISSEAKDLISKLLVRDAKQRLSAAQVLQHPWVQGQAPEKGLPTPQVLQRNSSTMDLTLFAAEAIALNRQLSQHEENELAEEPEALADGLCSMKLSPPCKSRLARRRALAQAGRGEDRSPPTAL
# [17] = biological target: MAP kinase-interacting serine/threonine-protein kinase 1 (Homo sapiens) (UniProt Q9BUB5); settings: at 1 µM
# [18] = biological target: MAP kinase-interacting serine/threonine-protein kinase 2 (Homo sapiens) (UniProt Q9HBH9); settings: at 0.1 µM
# Sequence of MAP kinase-interacting serine/threonine-protein kinase 2 (Homo sapiens) (Q9HBH9 whole entry, looked up): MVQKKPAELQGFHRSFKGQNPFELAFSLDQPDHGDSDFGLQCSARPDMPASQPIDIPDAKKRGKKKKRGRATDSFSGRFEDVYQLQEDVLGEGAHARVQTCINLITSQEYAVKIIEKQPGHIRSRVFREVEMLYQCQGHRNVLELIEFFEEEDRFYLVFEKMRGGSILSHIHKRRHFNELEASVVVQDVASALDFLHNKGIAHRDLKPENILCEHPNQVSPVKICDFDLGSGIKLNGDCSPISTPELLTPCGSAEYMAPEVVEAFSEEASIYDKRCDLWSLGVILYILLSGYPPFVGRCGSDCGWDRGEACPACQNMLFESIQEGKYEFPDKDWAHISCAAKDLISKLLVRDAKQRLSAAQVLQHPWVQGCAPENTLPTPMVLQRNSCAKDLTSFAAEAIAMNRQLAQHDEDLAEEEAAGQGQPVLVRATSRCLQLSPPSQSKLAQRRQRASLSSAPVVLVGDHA
# [19] = biological target: MAP kinase-interacting serine/threonine-protein kinase 2 (Homo sapiens) (UniProt Q9HBH9); settings: at 1 µM
# [20] = biological target: Serine/threonine-protein kinase MARK2 (Homo sapiens) (UniProt Q7KZI7); settings: at 0.1 µM;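 note: mean percent inhibition of PAR-1Balpha kinase activity, reported from the GSK PKIS screen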
# Sequence of Death-associated protein kinase 1 (Homo sapiens) (P53355 whole entry, looked up): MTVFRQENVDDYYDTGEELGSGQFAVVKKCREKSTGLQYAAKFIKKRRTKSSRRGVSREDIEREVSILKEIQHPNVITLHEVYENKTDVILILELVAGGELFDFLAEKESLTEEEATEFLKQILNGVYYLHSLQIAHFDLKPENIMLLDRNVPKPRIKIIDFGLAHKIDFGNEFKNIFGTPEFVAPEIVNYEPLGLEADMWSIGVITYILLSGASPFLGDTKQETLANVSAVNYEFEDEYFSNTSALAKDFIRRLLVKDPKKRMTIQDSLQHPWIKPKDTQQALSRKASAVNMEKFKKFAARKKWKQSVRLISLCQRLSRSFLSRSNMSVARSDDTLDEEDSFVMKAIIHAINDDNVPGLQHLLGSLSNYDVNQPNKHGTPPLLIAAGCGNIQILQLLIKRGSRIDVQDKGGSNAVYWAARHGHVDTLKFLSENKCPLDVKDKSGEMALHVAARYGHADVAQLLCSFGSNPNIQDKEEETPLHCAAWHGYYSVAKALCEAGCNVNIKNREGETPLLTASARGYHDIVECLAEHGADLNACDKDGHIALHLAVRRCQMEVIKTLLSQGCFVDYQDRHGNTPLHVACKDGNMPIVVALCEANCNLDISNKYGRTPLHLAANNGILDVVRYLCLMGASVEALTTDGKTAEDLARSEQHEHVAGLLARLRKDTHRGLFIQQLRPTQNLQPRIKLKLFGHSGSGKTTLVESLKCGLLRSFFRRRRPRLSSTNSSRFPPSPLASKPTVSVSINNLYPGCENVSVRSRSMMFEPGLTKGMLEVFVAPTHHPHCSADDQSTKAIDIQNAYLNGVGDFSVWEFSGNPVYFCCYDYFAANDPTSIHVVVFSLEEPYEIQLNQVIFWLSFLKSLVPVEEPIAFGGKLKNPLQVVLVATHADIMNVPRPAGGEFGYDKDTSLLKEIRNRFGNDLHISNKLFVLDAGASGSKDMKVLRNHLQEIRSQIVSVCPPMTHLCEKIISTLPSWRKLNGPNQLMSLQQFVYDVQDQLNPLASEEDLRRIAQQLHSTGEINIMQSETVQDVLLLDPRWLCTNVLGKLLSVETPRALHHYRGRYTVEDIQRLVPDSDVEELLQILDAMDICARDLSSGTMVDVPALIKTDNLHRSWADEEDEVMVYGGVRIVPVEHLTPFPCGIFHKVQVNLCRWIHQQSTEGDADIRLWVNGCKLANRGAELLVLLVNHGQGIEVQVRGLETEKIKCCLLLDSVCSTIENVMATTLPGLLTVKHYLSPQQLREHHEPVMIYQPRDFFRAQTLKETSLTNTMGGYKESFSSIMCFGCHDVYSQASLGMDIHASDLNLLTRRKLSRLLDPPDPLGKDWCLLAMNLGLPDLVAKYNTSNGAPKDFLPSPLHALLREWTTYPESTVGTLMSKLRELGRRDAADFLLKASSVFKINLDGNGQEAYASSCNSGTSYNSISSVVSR
structure (smiles),measurement,setting,value
COc1cc(Nc2nccc(-c3cnn4ncccc34)n2)cc(OC)c1,inhibition,[1],1.26%
same,inhibition,[2],4.84%
same,inhibition,[3],-3.23%
same,inhibition,[4],0.26%
same,inhibition,[5],0.15%
same,inhibition,[6],0.44%
same,inhibition,[7],0.56%
same,inhibition,[8],4.67%
same,inhibition,[9],32.3%
same,inhibition,[10],6.88%
same,inhibition,[11],34.1%
same,inhibition,[12],3.44%
same,inhibition,[13],22.1%
same,inhibition,[14],7.1%
same,inhibition,[15],43.9%
same,inhibition,[16],1.97%
same,inhibition,[17],10.2%
same,inhibition,[18],3.13%
same,inhibition,[19],17.2%
same,inhibition,[20],2.81%
CCn1c(-c2nonc2N)nc2c(C#CC(C)(C)O)nc(OCCNC)cc21,inhibition,[1],-0.74%
same,inhibition,[2],-0.8%
same,inhibition,[3],-0.85%
same,inhibition,[4],1.85%
same,inhibition,[5],2.88%
same,inhibition,[6],2.43%
same,inhibition,[7],3.56%
same,inhibition,[8],1.55%
same,inhibition,[9],10.3%
same,inhibition,[10],0.62%
same,inhibition,[11],11.6%
same,inhibition,[12],2.05%
same,inhibition,[13],7.52%
same,inhibition,[14],17.5%
same,inhibition,[15],81.1%
same,inhibition,[16],1.63%
same,inhibition,[17],3.44%
same,inhibition,[18],0.5%
same,inhibition,[19],1.12%
same,inhibition,[20],1.74%
CC(C)c1ccc2c(c1)NC(=O)/C2=N/Nc1ccc(S(N)(=O)=O)cc1,inhibition,[1],-1.66%
same,inhibition,[2],-1.85%
same,inhibition,[3],-0.66%
same,inhibition,[4],-1.01%
same,inhibition,[5],-0.9%
same,inhibition,[6],-0.68%
same,inhibition,[7],-1.45%
same,inhibition,[8],-0.84%
same,inhibition,[9],0.9%
same,inhibition,[10],-3.67%
same,inhibition,[11],-2.09%
same,inhibition,[12],-0.86%
same,inhibition,[13],0.13%
same,inhibition,[14],0.88%
same,inhibition,[15],0.52%
same,inhibition,[16],1.43%
same,inhibition,[17],2.29%
same,inhibition,[18],0.22%
same,inhibition,[19],2.57%
same,inhibition,[20],-1.41%
Cc1ccc(C(=O)NC2CC2)cc1-c1ccc2[nH]ncc2c1,inhibition,[1],-2.38%
same,inhibition,[2],-3.53%
same,inhibition,[3],-2.34%
same,inhibition,[4],-2.72%
same,inhibition,[5],-1.94%
same,inhibition,[6],3.22%
same,inhibition,[7],18.7%
same,inhibition,[8],0.44%
same,inhibition,[9],2.83%
same,inhibition,[10],1.64%
same,inhibition,[11],5.49%
same,inhibition,[12],1.68%
same,inhibition,[13],3.83%
same,inhibition,[14],-4.14%
same,inhibition,[15],-5.86%
same,inhibition,[16],-1.37%
same,inhibition,[17],-1.19%
same,inhibition,[18],0.44%
same,inhibition,[19],1.35%
same,inhibition,[20],2.15%
CCOc1nccc2c1nc(-c1nonc1N)n2CC,inhibition,[1],3.18%
same,inhibition,[2],0.43%
same,inhibition,[3],1.18%
same,inhibition,[4],2.38%
same,inhibition,[5],2.83%
same,inhibition,[6],3.14%
same,inhibition,[7],2.96%
same,inhibition,[8],2.58%
same,inhibition,[9],9.64%
same,inhibition,[10],1.53%
same,inhibition,[11],9.66%
same,inhibition,[12],1.03%
same,inhibition,[13],5.45%
same,inhibition,[14],3.16%
same,inhibition,[15],5.63%
same,inhibition,[16],3.48%
same,inhibition,[17],9.35%
same,inhibition,[18],3.06%
same,inhibition,[19],6.16%
same,inhibition,[20],1.34%
CCCN1CCCC(c2ccc(Nc3nc(Nc4cc(F)ccc4C(N)=O)c4cc[nH]c4n3)c(OC)c2)C1 (stereo not given),inhibition,[1],47.1%
same,inhibition,[2],2.57%
same,inhibition,[3],7.08%
same,inhibition,[4],2.17%
same,inhibition,[5],3.54%
same,inhibition,[6],8.62%
same,inhibition,[7],17.3%
same,inhibition,[8],11%
same,inhibition,[9],52.9%
same,inhibition,[10],19.9%
same,inhibition,[11],68.3%
same,inhibition,[12],7.3%
same,inhibition,[13],40.7%
same,inhibition,[14],24%
same,inhibition,[15],75.2%
same,inhibition,[16],3.82%
same,inhibition,[17],5.92%
same,inhibition,[18],1.87%
same,inhibition,[19],2.51%
same,inhibition,[20],6.68%
NS(=O)(=O)c1ccc(N/N=C2\C(=O)Nc3ccc(Cl)cc32)cc1,inhibition,[1],-3.71%
same,inhibition,[2],0.73%
same,inhibition,[3],1%
same,inhibition,[4],-0.88%
same,inhibition,[5],-0.73%
same,inhibition,[6],-2.03%
same,inhibition,[7],-2.76%
same,inhibition,[8],3.26%
same,inhibition,[9],11.4%
same,inhibition,[10],4.4%
same,inhibition,[11],13.2%
same,inhibition,[12],2.09%
same,inhibition,[13],11.2%
same,inhibition,[14],3.75%
same,inhibition,[15],8.5%
same,inhibition,[16],2.08%
same,inhibition,[17],10.1%
same,inhibition,[18],1.59%
same,inhibition,[19],5.65%
same,inhibition,[20],0.41%
